Screening data: PubChem, National Center for Advancing Translational Sciences (NCATS)
Many of the other results were omitted from the sample, so hits are more common in it than they were.
Casp1 inh = caspase-1 (human) inhibition, allosteric or competitive | Potency, µM (series often up to 57.5 µM), without a hit: top-dose activity change, negative = inhibition, most hits filed as inhibitors | Caspase-1 enzyme, Ac-WEHD-AFC fluorogenic rate | P29466 | 75,000 compounds, 0.03% hits; active = well fitted inhibition curve with a large enough effect; inconclusive = small, poorly fitted or top-dose-only effect;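 note: plate controls were vehicle for no effect and no substrate for full effect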
GBA activity = modulators of human glucocerebrosidase; 48,000 compounds, 1.1% hits; P04062; Potency, µM; purified enzyme, resorufin glucoside fluorescence (screen aimed at inhibitors), 20 min; in the data active = potency below about 15 µM; inconclusive = mostly about 16 µM to 33 µM;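 note: the screen sought inhibitors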
Target sequence (P04062 whole entry, looked up): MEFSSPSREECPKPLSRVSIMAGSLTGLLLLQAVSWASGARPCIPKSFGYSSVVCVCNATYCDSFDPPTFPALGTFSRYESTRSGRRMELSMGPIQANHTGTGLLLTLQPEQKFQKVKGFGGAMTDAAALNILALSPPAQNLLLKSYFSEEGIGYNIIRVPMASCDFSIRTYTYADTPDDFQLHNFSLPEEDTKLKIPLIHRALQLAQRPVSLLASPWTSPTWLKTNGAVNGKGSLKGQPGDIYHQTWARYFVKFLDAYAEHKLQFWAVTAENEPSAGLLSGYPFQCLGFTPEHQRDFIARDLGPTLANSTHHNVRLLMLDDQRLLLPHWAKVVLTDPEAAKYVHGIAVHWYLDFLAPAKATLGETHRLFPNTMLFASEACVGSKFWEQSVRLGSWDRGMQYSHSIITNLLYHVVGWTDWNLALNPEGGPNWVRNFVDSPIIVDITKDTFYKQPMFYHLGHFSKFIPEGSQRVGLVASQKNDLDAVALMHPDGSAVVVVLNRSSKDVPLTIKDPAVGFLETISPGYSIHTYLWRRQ
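Compounds titrated against 0.2 nM normal enzyme, 30 uM resorufin beta-D-glucopyranoside substrate, citrate/phosphate buffer with taurocholate and tween-20, pH 5.9. Reaction ran 20 min at room temperature; fluorescence (Ex 548/Em 600) gave AC50.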
Casp7 inh = blocks human caspase-7 allosterically or competitively; P55210; recombinant caspase-7, Ac-DEVD-AFC fluorescence rate; Potency, µM (top dose mostly 57.5 µM), for inactives: top-dose activity change, negative = inhibition, most hits filed as inhibitors; 75,000 compounds, 0.02% hits; active = well fitted inhibition curve with a large enough effect in the main read-out, with a control signal flat, not every such curve was filed as active; inconclusive = small, poorly fitted or top-dose-only effect, or a change in a side signal; note: % of control where 0% means no effect
* hit, by the source's call; i = inactive; ? = inconclusive; / = not tested or not shown; [ ] = remark or other dose. Potency is the fitted concentration of half-maximal effect.

SMILES	Casp1 inh	GBA activity	Casp7 inh
CS(=O)(=O)NC1CCN(Cc2ccccc2)CC1	5%	>77	0%
N#Cc1cccc(NC(=O)N2CCCC3(CCN(C(=O)c4cc(C(F)(F)F)cc(C(F)(F)F)c4)CC3)C2)c1	-7%	/	0%
COc1ccccc1OCc1ccc(C(=O)Nc2ccncc2)o1	1%	13*	-1%
Cc1ccc(NC(=O)C2CC=CCC2C(=O)N2CCCCC2)cc1 (stereo unspecified)	1%	>77	5%
CCN1CCCC1Cn1c(-c2ccccc2)nc2c(N3CCOCC3)nc(C)nc21 (stereo unspecified)	0%	/	0%
Cn1c(=O)n(Cc2ccccc2F)c(=O)c2c1nc1n2CCCN1CCc1ccccc1	-3%	14*	-2%
Cc1nnc(NC(=O)c2c(F)c(F)c(F)c(F)c2F)s1	-1%	?	1%
Cn1c(=O)n(CCc2ccccc2)c(=O)c2c1nc1n2CCCN1Cc1ccccc1	-2%	i	-2%
CO[C@H]1COC(=O)[C@H](C)NC(=O)C/C=C\[C@@H](C)[C@H](OC)COC(=O)C/C=C\[C@@H]1C	-3%[11.5 µM]	/	1%[11.5 µM]
COc1ccc(N2CCCn3c2nc2c3c(=O)n(CCc3ccccc3)c(=O)n2C)cc1	0%	12*	4%
Oc1cc(O)cc(/C=C\c2ccc(O)c(O)c2)c1	?	/	-8%
COCC(=O)N1CCC2(CC1)CCN(C(c1ccccc1)c1ccccc1)CC2	-2%	/	1%
CC[N+](CC)(CC)CCOc1ccc(/C=C\c2ccccc2)cc1	1%	/	-1%
COC(=O)c1ccc(CSc2nc3c(c(=O)n2-c2ccc(Br)cc2)SCC3)o1	0%	4.9*	-11%
N[C@H](Cc1cc(I)c(Oc2ccc(O)c(I)c2)c(I)c1)C(=O)O	-3%[25.7 µM]	/	0%[25.7 µM]
C=CCN1CCc2c(cc(O)c(O)c2Cl)[C@H](c2ccccc2)C1	-2%	/	1%
Brc1cnc(N2CCCC2)nc1N1CCOCC1	0%	15*	-1%
N#CC1=C(SCC(=O)NC23CC4CC(CC(C4)C2)C3)NC(=O)C(C#N)C12CCCCC2 (stereo unspecified)	-3%	6.2*	-11%
CN1C(=O)CC(n2c(CO)nc3ccccc32)C1=O (stereo unspecified)	1%	>77	-1%
CCN1C(=O)[C@H]2[C@H]3[C@H](O)[C@H](O)C/C(=N/OC/C=C(\C)CCC=C(C)C)[C@H]3CC[C@@H]2C1=O	-10%[11.5 µM]	/	1%[11.5 µM]
CC(=O)Nc1cccc(-c2nnc(-c3ccccc3)o2)c1	0%	14*	3%
COc1ccc(C2C(C(=O)NCCN3CCOCC3)c3ccccc3C(=O)N2C2CCCCC2)cc1 (stereo unspecified)	1%	14*	0%
CCc1c2c(nc3ccc(OC)cc13)COC2	4%	/	-4%
Cc1ccccc1-c1cncnc1Nc1ccc(F)cc1	1%	/	-1%
CCN1CCN(c2ccc(NC(=O)c3cccnc3)cc2Cl)CC1	0%	6.3*	1%
SMILES	Casp1 inh	GBA activity	Casp7 inh
CO[C@@H]1/C=C\O[C@]2(C)Oc3c(C)c(O)c4c(O)c(cc(O)c4c3C2=O)NC(=O)/C(C)=C\C=C/[C@H](C)[C@@H](O)[C@H](C)[C@H](O)[C@H](C)[C@H](OC(C)=O)[C@@H]1C	1%[11.5 µM]	/	-2%[11.5 µM]
NC(=O)/N=N/C(N)=O	-2%	/	-2%
Cc1nnc(NC(=O)c2ccccc2Br)s1	-1%	3.9*	-2%
CCCn1cnc2c(c1=O)c1nc3ccccc3nc1n2CCC1=CCCCC1	-2%	>77	-1%
CC(C)=C1C(=O)C(c2ccccc2)=C2CN3C(=O)N(CCc4ccccc4)C(=O)[C@]3(C)[C@H]21	-3%	/	-4%
CCOC(=O)[C@]1(C(NC(=O)OC)c2ccccc2)CCCC1=O (stereo partly specified)	0%[11.5 µM]	/	0%[11.5 µM]
COc1ccc(NC(=O)N2CC[C@@]3(CCCN(C(=O)c4cnccn4)C3)C2)cc1	1%	/	0%
CCOc1ccc(-n2c(SCc3ccc(C(=O)OC)o3)nc3c(c2=O)SCC3)cc1	0%	i	-6%
O=C(Nc1ccccc1N1CCCC1)c1cccnc1	0%	>77	2%
CC(C)(C)c1onc(OCP(=O)(O)O)c1C[C@@H](N)C(=O)O	-3%	/	-2%
Cn1c(O)c(N=N/C(=N/c2ccccn2)c2ccccn2)c2cc(Br)ccc21	-3%	/	-4%
Cn1cc(/C=N/n2cnc3sc4c(c3c2=O)CCCC4)c2ccccc21	-2%	12*	-3%
Cc1cc(-c2ccc(N=Nc3ccc4c(S(=O)(=O)O)cc(S(=O)(=O)O)c(N)c4c3O)c(C)c2)ccc1N=Nc1ccc2c(S(=O)(=O)O)cc(S(=O)(=O)O)c(N)c2c1O	-9%	/	-10%
Nc1nc(Cl)nc2c1ncn2[C@@H]1O[C@@H](CO)[C@@H](O)[C@H]1O	-3%	/	0%
